PubChem BioAssay (Tox21)
The source made the active and inactive calls. Unless noted, calls come from the whole dose curve; as a rule, active = well fitted curve in the direction sought with a large enough effect in the repeat runs; inconclusive = weak or mixed curves; inactive = no such curve, though single readings can be large; an effect the other way counts as inactive or inconclusive.

What was measured:
[1] = qHTS assay for small molecules that induce genotoxicity in human embryonic kidney cells expressing luciferase-tagged ATAD5 (AID 651632); note: nearly all actives have a fitted effect of over 15% in size; note: potency is the fitted concentration of half-maximal effect
Outline: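 Cells were seeded at 2,000 per well, dosed with compound, and incubated 16 hr at 37C in 5% CO2. Luciferase activity was then quantified after a 30 min room-temperature incubation with Amplite.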

[2] = qHTS assay for small molecule disruptors of the mitochondrial membrane potential - cell viability (AID 720634; calls by dose curve; note: nearly all actives have a fitted effect of over 20% in size; note: potency is the fitted concentration of half-maximal effect)
Outline: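 Cytotoxicity was measured by ATP quantitation in HepG2 wells that had first been treated with compound for 1 hr and stained with m-MPI dye; CellTiter-Glo incubation was 30 min at room temperature.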

[3] = qHTS assay to test for compound auto fluorescence at 590 nm (red) in HepG2 cells (AID 720674)
Outline: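 Intrinsic compound fluorescence in the red window (Ex/Em 540/590 nm) is measured in attached HepG2 cells exposed for 1 hr, DMSO vehicle as baseline, benchmarked to Rose Bengal sodium.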

[4] = qHTS assay to test for compound auto fluorescence at 535 nm (green) in HepG2 cells (AID 720675)
[5] = qHTS assay to test for compound auto fluorescence at 535 nm (green) in HEK293 cell free culture (AID 720682)
Outline: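 Cell-free medium (DMEM, 10% FBS) receives compound or DMSO by pintool. Plate read directly at Ex 485/Em 535 nm. Signal converted to fluorescein equivalency.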

[6] = qHTS assay to test for compound auto fluorescence at 590 nm (red) in HepG2 cell free culture (AID 720684)
Outline: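 Readout: intrinsic compound fluorescence at 590 nm emission after 540 nm excitation, scaled to Rose Bengal sodium. Matrix was cell-free MEM with 10% FBS; DMSO vehicle wells served as control.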

[7] = qHTS assay to test for compound auto fluorescence at 460 nm (blue) in HepG2 cells (AID 720687)
Outline: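 Cells (2,000/well in MEM with 10% FBS) attached overnight at 37 C, then were exposed to compound or DMSO for 1 hr at 37 C, 5% CO2. Fluorescence read at Ex/Em 405/460 nm, expressed as triamterene-equivalent signal.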

[8] = target: Glucocorticoid receptor (Homo sapiens) (UniProt P04150); assay: qHTS assay to identify small molecule agonists of the glucocorticoid receptor (GR) signaling pathway (AID 720691; active = well fitted activation curve with a large enough effect in the signal ratio in the repeat runs, not every such curve was filed as active; inconclusive = weak or mixed curves, or effect the other way; inactive = no such curve, though single readings can be large or run the other way; the % refers to the signal ratio)
Sequence of Glucocorticoid receptor (Homo sapiens) (P04150 whole entry, looked up): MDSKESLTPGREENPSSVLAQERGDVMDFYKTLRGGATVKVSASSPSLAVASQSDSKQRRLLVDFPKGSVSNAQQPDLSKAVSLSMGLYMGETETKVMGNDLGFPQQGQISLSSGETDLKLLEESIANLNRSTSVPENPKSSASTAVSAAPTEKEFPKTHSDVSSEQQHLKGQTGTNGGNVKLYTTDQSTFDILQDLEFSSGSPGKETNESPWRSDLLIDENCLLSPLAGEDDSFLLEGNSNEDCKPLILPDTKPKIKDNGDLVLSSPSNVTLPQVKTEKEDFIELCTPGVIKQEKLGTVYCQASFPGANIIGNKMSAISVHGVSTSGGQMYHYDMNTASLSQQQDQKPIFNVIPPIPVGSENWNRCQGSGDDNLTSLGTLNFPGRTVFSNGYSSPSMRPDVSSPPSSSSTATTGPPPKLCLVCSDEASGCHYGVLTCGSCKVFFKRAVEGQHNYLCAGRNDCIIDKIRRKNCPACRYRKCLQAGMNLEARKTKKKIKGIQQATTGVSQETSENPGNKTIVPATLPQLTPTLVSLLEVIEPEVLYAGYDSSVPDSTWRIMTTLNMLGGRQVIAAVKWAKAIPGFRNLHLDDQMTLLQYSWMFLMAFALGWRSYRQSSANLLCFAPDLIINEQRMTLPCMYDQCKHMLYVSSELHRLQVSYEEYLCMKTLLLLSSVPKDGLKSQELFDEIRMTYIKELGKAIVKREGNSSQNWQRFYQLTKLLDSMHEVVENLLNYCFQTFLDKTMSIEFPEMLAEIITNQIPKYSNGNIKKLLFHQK
Outline: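 Steps: seed GR-bla HeLa cells, incubate 4 h at 37 C/5% CO2; pin-transfer DMSO-dissolved compounds; incubate 18 h at 37 C; add LiveBLAzer B/G FRET substrate; after 2 h at room temperature, measure fluorescence.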

[9] = qHTS assay for identifying genotoxic compounds that show differential cytotoxicity against isogenic chicken DT40 cell lines with known DNA damage response pathways - wild type cell line (AID 743012); note: nearly all actives have a fitted effect of over 60% in size; note: potency is the fitted concentration of half-maximal effect
Outline: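 Cytotoxicity in repair-proficient parental chicken DT40 cells serves as the comparator for Rad54/Ku70- and Rev3-deficient lines. Cells were exposed to compounds for 40 h at 37 C/5% CO2, and ATP-based luminescence (CellTiter-Glo) measured viability.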

[10] = qHTS assay for identifying genotoxic compounds that show differential cytotoxicity against isogenic chicken DT40 cell lines with known DNA damage response pathways - Rev3 mutant cell line (AID 743014); note: nearly all actives have a fitted effect of over 55% in size; note: potency is the fitted concentration of half-maximal effect
[11] = qHTS assay for identifying genotoxic compounds that show differential cytotoxicity against isogenic chicken DT40 cell lines with known DNA damage response pathways - Rad54/Ku70 mutant cell line (AID 743015); note: nearly all actives have a fitted effect of over 60% in size; note: potency is the fitted concentration of half-maximal effect
[12] = qHTS assay to identify small molecule antagonists of the thyroid receptor (TR) signaling pathway - cell viability counter screen (AID 743064); note: nearly all actives have a fitted effect of over 50% in size; note: potency is the fitted concentration of half-maximal effect
Outline: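 GH3.TRE-Luc cells, 4 h pre-plating; cpd + T3 1 nM final; 37 °C 23.5 h; CellTiter-Fluor 30 min; fluorescence read.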

[13] = target: Estrogen receptor (Homo sapiens) (UniProt P03372); assay: qHTS assay to identify small molecule antagonists of the estrogen receptor alpha (ER-alpha) signaling pathway (AID 743069; active = well fitted curve in the direction sought with a large enough effect in the signal ratio in the repeat runs, not every such curve was filed as active; inconclusive = weak or mixed curves, or effect the other way; inactive = no such curve, though single readings can be large or run the other way; the % refers to the signal ratio; note: potency is the fitted concentration of half-maximal effect)
Sequence of Estrogen receptor (Homo sapiens) (P03372 whole entry, looked up): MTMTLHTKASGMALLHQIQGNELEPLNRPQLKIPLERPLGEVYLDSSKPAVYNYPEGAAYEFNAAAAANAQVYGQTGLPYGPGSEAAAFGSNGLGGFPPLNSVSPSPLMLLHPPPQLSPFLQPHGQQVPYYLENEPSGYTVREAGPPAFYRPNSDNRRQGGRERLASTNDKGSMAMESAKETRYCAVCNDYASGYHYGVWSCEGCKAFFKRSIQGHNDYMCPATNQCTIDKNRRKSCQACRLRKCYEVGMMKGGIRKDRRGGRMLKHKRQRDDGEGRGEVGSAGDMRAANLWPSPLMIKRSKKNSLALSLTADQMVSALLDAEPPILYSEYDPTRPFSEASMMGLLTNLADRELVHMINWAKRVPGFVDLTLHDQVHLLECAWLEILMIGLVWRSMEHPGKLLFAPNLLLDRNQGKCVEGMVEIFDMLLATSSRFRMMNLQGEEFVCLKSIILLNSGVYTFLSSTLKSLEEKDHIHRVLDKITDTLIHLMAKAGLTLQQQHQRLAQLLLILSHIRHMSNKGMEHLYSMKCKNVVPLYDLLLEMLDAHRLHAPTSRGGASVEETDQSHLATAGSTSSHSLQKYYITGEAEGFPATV
Outline: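 Screening used a UAS-driven beta-lactamase reporter integrated into HEK293 cells expressing ER-alpha, stimulated with 17beta-estradiol alongside test compounds over 18 hr at 37C; signal came from LiveBLAzer B/G FRET fluorescence.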

[14] = target: Estrogen receptor (Homo sapiens) (UniProt P03372); assay: qHTS assay to identify small molecule agonists of the estrogen receptor alpha (ER-alpha) signaling pathway (AID 743075; calls by dose curve; note: potency is the fitted concentration of half-maximal effect)
[15] = target: Estrogen receptor (Homo sapiens) (UniProt P03372); assay: qHTS assay to identify small molecule agonists of the estrogen receptor alpha (ER-alpha) signaling pathway using the BG1 cell line (AID 743079); note: nearly all actives have a fitted effect of over 20% in size; note: potency is the fitted concentration of half-maximal effect
[16] = qHTS assay to identify small molecule antagonists of the estrogen receptor alpha (ER-alpha) signaling pathway using the BG1 cell line (AID 743080; calls by dose curve;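 note: BG1 cells stimulated with 17beta-estradiol alongside compound; nearly all actives have a fitted effect of over 25% in size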; note: potency is the fitted concentration of half-maximal effect)
Outline: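 Endogenous full-length ER-alpha in BG1-Luc-4E2 cells drives a stably integrated 4×ERE luciferase gene; compounds were tested against 17beta-estradiol over 21.5 h, with luminescence and multiplexed viability fluorescence recorded.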

[17] = target: Aryl hydrocarbon receptor (Homo sapiens) (UniProt P35869); assay: qHTS assay to identify small molecule that activate the aryl hydrocarbon receptor (AhR) signaling pathway (AID 743085);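 note: HG2L7.5c1 human HepG2 liver cells with stably integrated DRE-driven firefly reporter; series mostly up to about 70 µM; nearly all actives have a fitted effect of over 15% in size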
Sequence of Aryl hydrocarbon receptor (Homo sapiens) (P35869 whole entry, looked up): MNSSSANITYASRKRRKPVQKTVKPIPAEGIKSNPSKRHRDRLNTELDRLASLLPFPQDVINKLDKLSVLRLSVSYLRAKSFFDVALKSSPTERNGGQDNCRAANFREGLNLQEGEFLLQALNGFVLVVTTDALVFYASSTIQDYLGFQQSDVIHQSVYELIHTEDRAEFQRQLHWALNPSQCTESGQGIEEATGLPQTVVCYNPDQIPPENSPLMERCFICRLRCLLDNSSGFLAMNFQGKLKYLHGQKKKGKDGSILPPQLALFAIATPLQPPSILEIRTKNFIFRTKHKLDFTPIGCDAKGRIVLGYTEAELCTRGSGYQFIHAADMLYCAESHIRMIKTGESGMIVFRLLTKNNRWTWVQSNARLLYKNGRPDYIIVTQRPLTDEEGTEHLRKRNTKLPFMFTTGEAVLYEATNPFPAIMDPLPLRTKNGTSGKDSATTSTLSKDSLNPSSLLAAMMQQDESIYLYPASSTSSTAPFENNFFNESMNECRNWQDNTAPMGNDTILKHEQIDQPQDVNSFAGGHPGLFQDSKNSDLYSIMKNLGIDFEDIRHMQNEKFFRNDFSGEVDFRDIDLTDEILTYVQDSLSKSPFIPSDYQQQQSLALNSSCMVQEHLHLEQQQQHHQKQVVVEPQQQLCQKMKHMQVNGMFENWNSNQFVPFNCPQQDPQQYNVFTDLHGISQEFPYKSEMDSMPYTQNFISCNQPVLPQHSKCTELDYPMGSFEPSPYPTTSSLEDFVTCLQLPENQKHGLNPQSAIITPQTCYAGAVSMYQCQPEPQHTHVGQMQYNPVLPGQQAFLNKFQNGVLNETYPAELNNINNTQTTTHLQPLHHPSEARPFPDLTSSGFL
Outline: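 Luminescence read-out: ONE-Glo reagent, 30 min at room temperature, in HG2L7.5c1 HepG2 reporter cells treated 24 h at 37C. Viability was measured beforehand by CellTiter-Fluor fluorescence after 30 min at 37C.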

[18] = target: Peroxisome proliferator-activated receptor gamma (Homo sapiens) (UniProt P37231); assay: qHTS assay to identify small molecule agonists of the peroxisome proliferator-activated receptor gamma (PPARg) signaling pathway (AID 743094; active = well fitted activation curve with a large enough effect in the signal ratio in the repeat runs, not every such curve was filed as active; inconclusive = weak or mixed curves, or effect the other way; inactive = no such curve, though single readings can be large or run the other way; the % refers to the signal ratio)
Sequence of Peroxisome proliferator-activated receptor gamma (Homo sapiens) (P37231 whole entry, looked up): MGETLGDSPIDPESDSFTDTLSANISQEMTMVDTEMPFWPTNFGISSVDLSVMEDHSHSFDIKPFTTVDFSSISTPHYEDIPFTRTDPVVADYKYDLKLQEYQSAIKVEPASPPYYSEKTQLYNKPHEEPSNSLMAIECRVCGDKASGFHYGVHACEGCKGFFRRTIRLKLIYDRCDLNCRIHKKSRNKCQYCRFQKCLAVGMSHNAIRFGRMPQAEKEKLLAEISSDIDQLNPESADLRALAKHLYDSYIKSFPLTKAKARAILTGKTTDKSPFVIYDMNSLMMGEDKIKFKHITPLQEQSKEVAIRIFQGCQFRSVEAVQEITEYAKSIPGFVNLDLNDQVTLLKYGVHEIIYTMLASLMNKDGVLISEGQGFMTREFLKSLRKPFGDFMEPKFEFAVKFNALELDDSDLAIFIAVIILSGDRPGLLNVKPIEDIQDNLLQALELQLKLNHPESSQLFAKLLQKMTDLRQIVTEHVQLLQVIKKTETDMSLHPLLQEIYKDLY
Outline: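 Cells from the PPARg UAS-bla HEK293H line are plated and incubated 5 h at 37C. Compounds in DMSO are pinned in and left 17 h at 37C. LiveBLAzer B/G substrate is then added for 1 h at room temperature before fluorescence is measured.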

[19] = target: Nuclear receptor subfamily 1 group I member 2 (Homo sapiens) (UniProt O75469); assay: CYP3A4 induction through human pregnane X receptor (PXR) by small molecules, qHTS assay (AID 1346984); note: nearly all actives have a fitted effect of over 40% in size
Outline: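 Quantitative HTS in DPX-2 cells, i.e. HepG2 transfected with PXR response element and CYP3A4-promoter luciferase. Compounds in DMSO incubated 24hr at 37C; then P450-Glo CYP3A4 substrate, 3uM final, 3hr; One-Glo luminescence.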

[20] = qHTS assay to test for compound auto fluorescence at 535 nm (green) in HEK293 cells (AID 720680)

Measured: Potency

O=C(CS(=O)C(c1ccccc1)c1ccccc1)NO (stereo not given)
not listed: [20]
inactive: all other assays above

C=CCN1CC[C@]23c4c5ccc(O)c4O[C@H]2[C@@H](O)C=C[C@H]3[C@H]1C5
not listed: [8] | [13] | [14] | [15] | [16] | [17]
inactive: all other assays above

Oc1cccc[c]1[Hg][Cl]
active: [2] 13.3 µM | [9] 0.473 µM | [10] 0.75 µM | [11] 0.473 µM | [12] 0.841 µM | [14] 6.01 µM [inconclusive]
inactive: [1] | [4] | [20] | [5] | [6] | [7] | [17]

[2H]C([2H])([2H])[C@H](N)Cc1ccccc1
not listed: [2] | [5] | [11] | [19]
inactive: all other assays above

CCCC(=O)OC(C(Cl)(Cl)Cl)P(=O)(OC)OC (stereo not given)
active: [15] 26.6 µM
not listed: [1] | [4] | [5] | [7] | [16] | [17]
inactive: all other assays above

CC(=O)OO
not listed: [7] | [8] | [9] | [19]
inactive: all other assays above

COc1ccc2c(c1)C13CCCC[C@@H]1C(C2)N(C)CC3 (stereo not given in full)
not listed: [3] | [6] | [8] | [9] | [10] | [17] | [19] | [20]
inactive: all other assays above

O=C1C=C2C=C[C@@H]3C[C@@]2(O1)[C@H]1CCCCN31
inactive: [2] | [20] | [5] | [6] | [7] | [8] | [14] | [17] | [19]
active: [1] 6.68 µM | [10] 10.6 µM | [11] 5.96 µM | [12] 11.9 µM

CN1CCCC(=C(c2cccs2)c2cccs2)C1
not listed: [1] | [3] | [4] | [5] | [8] | [9] | [11]
inactive: all other assays above

CCN(CC)C(=O)N[C@H]1C[C@@H]2c3cccc4[nH]cc(c34)C[C@H]2N(C)C1
active: [9] 29.8 µM
inactive: [1] | [2] | [3] | [4] | [20] | [6] | [7] | [12] | [18]

Cc1nnc2n1-c1ccc(Cl)cc1C(c1ccccc1)=NC2
active: [13] 21.3 µM [inconclusive] | [16] 11.9 µM
not listed: [1] | [11] | [12] | [15] | [17] | [18] | [19]
inactive: all other assays above

CCN1C[C@]2(COC)[C@H](O)C[C@H](OC)[C@@]34[C@@H]5C[C@@]6(O)[C@H](OC(=O)c7ccccc7)[C@@H]5[C@@](OC(C)=O)([C@@H]([C@H](OC)[C@H]23)[C@@H]14)[C@@H](O)[C@@H]6OC
not listed: [6] | [7] | [8] | [19]
inactive: all other assays above

Oc1ccc2c3c1O[C@H]1[C@@H](O)CC[C@@]4(O)[C@@H](C2)N(CC2CCC2)CC[C@]314
not listed: [6] | [13] | [16] | [17] | [19]
inactive: all other assays above

C[C@]12CC[C@H](OS(=O)(=O)O)CC1=CC[C@@H]1[C@@H]2CC[C@]2(C)C(=O)CC[C@@H]12
active: [15] 13.3 µM
not listed: [2] | [3] | [5] | [8] | [9] | [19]
inactive: all other assays above

CC(Cc1ccccc1)NC=O (stereo not given)
inactive: [1] | [2] | [3] | [4] | [20] | [5] | [7] | [9] | [10] | [11] | [12]

CCC1(CC)C(=O)NC(=O)N(C)C1=O
not listed: [3] | [5]
inactive: all other assays above

O=C1CN(O)C(c2ccccc2)=c2cc(Cl)ccc2=N1
not listed: [13] | [14] | [15] | [16] | [17] | [19]
inactive: all other assays above

O=c1[nH]cc(N(CCCl)CCCl)c(=O)[nH]1
not listed: [2] | [10]
inactive: all other assays above

CNC(=O)OCC[N+](C)(C)C
not listed: [5] | [11] | [18] | [19]
inactive: all other assays above

C=C[C@H]1CN2CC[C@H]1C[C@@H]2[C@@H](O)c1ccnc2ccccc12
inactive: [1] | [2] | [3] | [6] | [7] | [12] | [17] | [18]

C[C@@H](CO)NC(=O)[C@@H]1C=C2c3cccc4[nH]cc(c34)C[C@H]2N(C)C1
inactive: [1] | [2] | [3] | [4] | [5] | [6] | [8] | [10] | [18]

S=C(S)N1CCNCC1
not listed: [10] | [11]
inactive: all other assays above
